Measurements: PubChem BioAssay AID1159580 (chemical genetic matrix, 2015)
Values joined by “and” are separate entries in the source; they are usually repeats but may differ in a detail not shown here. Equal values may be shown once. The whole screen tested about 5,500 compounds, of which about 2,000 (36%) were called active. About 18% were inconclusive and are not listed. Rule as the data show it: active = normalized growth mostly below about 0.91 (no sharp cut-off); inconclusive = no clear call, values can overlap the other calls; inactive = mostly above about 0.92. The list shows a part of the results.

Experiment: chemical genetic growth profiling, strain panel (AID 1159580);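 also: tested at 20 µM; growth read once vehicle control cultures reached saturation at 30 °C; 1 = growth at the plate median or of vehicle wells; lower values mean less growth of the strain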
Conditions: S. cerevisiae deletion strains, growth OD

Measured: normalized growth

CN(C)CCOC(=O)C(c1ccccc1)C1(O)CCCC1 (stereo not drawn)
inactive: locus YAL013W, strain DEP1, hits give low values 1.01 | locus YAL021C, strain ccr4, hits give low values 0.987 | locus YAL026C, strain drs2, hits give low values 1.03 | locus YAL030W, strain snc1, hits give low values 0.99 | locus YBL061C, strain skt5, hits give low values 0.995 | locus YBR009C, strain hhf1, hits give low values 1 | locus YBR021W, strain FUR4, hits give low values 0.991 | locus YBR023C, strain chs3, hits give low values 1 | locus YBR171W, strain sec66, hits give low values 0.97 | locus YBR229C, strain ROT2, hits give low values 0.998 | locus YBR231C, strain swc5, hits give low values 0.972 | locus YBR279W, strain paf1, hits give low values 0.992 | locus YCL011C, strain gbp2, hits give low values 1.01 | locus YCL016C, strain dcc1, hits give low values 1.03 | locus YCL029C, strain bik1, hits give low values 1.02 | locus YCL061C, strain MRC1, hits give low values 0.993 | locus YCL069W, strain vba3, hits give low values 0.991 | locus YCR088W, strain abp1, hits give low values 0.981 | locus YDL005C, strain med2, hits give low values 0.991 | locus YDL035C, strain GPR1, hits give low values 1.01 | locus YDL040C, strain nat1, hits give low values 0.974 | locus YDL074C, strain BRE1, hits give low values 1.02 | locus YDL101C, strain DUN1, hits give low values 0.998 | locus YDL185W, strain tfp1, hits give low values 1.01 | locus YDL192W, strain arf1, hits give low values 1.02 | locus YDR001C, strain nth1, hits give low values 0.963 | locus YDR069C, strain doa4, hits give low values 0.99 | locus YDR101C, strain arx1, hits give low values 1 | locus YDR137W, strain rgp1, hits give low values 1.04 | locus YDR150W, strain NUM1, hits give low values 0.998 | locus YDR159W, strain sac3, hits give low values 1.01 | locus YDR162C, strain NBP2, hits give low values 1.01 | locus YDR195W, strain ref2 0.925 | locus YDR297W, strain sur2, hits give low values 0.981 | locus YDR318W, strain mcm21, hits give low values 1.01 | locus YDR334W, strain swr1, hits give low values 0.984 | locus YDR335W, strain msn5, hits give low values 0.985 | locus YDR388W, hits give low values 1.01 | locus YDR392W, strain spt3, hits give low values 1.08 | locus YDR502C, strain sam2, hits give low values 1.02 | locus YEL003W, strain gim4, hits give low values 0.978 | locus YEL037C, strain rad23, hits give low values 0.984 | locus YEL061C, strain CIN8 (second series), hits give low values 0.984 | locus YEL061C, strain CIN8, hits give low values 1 | locus YER015W, strain faa2, hits give low values 0.999 | locus YER016W, strain bim1, hits give low values 1.01 | locus YER110C, hits give low values 1.02 | locus YER111C, strain swi4, hits give low values 0.971 | locus YER155C, strain BEM2 (second series), hits give low values 1 | locus YER155C, strain BEM2, hits give low values 0.996 | locus YER167W, strain BCK2, hits give low values 1 | locus YFR010W, strain ubp6, hits give low values 0.962 | locus YGL078C, strain dbp3, hits give low values 1.01 | locus YGL086W, strain mad1, hits give low values 1.02 | locus YGL167C, strain pmr1, hits give low values 0.974 | locus YGL173C, strain kem1, hits give low values 0.989 | locus YGL227W, strain vid30, hits give low values 0.988 | locus YGL240W, strain doc1, hits give low values 0.963 | locus YGL248W, strain PDE1, hits give low values 1.01 | locus YGL253W, strain hxk2, hits give low values 1 | locus YGR135W, strain pre9, hits give low values 1.03 | locus YGR252W, strain gcn5, hits give low values 0.964 | locus YHR013C, strain ard1, hits give low values 1.02 | locus YHR027C, strain rpn1, hits give low values 1.01 | locus YHR030C, strain SLT2, hits give low values 1 and 0.988 | locus YHR079C, strain IRE1 (second series), hits give low values 1.01 | locus YHR079C, strain IRE1, hits give low values 1 | locus YHR094C, strain hxt1, hits give low values 1.02 | locus YHR129C, strain ARP1, hits give low values 1 | locus YHR142W, strain chs7, hits give low values 0.985 | locus YHR200W, strain rpn10, hits give low values 1.02 | locus YIL066C, strain RNR3, hits give low values 1.01 | locus YIL073C, strain SPO22, hits give low values 1.02 | locus YIL125W, strain kgd1, hits give low values 1.01 | locus YIR030C, strain dcg1, hits give low values 1.03 | locus YJL092W, strain hpr5, hits give low values 0.981 | locus YJL095W, strain BCK1 (second series), hits give low values 0.996 | locus YJL095W, strain BCK1, hits give low values 1.02 and 0.991 | locus YJL115W, strain asf1, hits give low values 0.97 | locus YJL129C, strain trk1, hits give low values 0.96 | locus YJL134W, strain LCB3, hits give low values 1 | locus YJL154C, strain vps35, hits give low values 0.972 | locus YJL164C, strain tpk1, hits give low values 1.01 | locus YJL166W, strain qcr8, hits give low values 0.978 | locus YJL168C, strain set2, hits give low values 1.01 | locus YJL187C, strain SWE1 (second series), hits give low values 1.02 | locus YJR043C, strain POL32, hits give low values 1.01 | locus YJR066W, strain TOR1, hits give low values 0.995
